The structures appear in SMILES notation. Records with an inconclusive call do not appear. The source made the active and inactive calls. The calls were made as follows, unless noted: active = hit-call score of the fitted dose curve at least 0.9, where 1 is the maximum; inconclusive = response in the unintended direction; inactive = score below 0.9.

Chain of THRA (gene 7067) (P10827 whole entry, looked up): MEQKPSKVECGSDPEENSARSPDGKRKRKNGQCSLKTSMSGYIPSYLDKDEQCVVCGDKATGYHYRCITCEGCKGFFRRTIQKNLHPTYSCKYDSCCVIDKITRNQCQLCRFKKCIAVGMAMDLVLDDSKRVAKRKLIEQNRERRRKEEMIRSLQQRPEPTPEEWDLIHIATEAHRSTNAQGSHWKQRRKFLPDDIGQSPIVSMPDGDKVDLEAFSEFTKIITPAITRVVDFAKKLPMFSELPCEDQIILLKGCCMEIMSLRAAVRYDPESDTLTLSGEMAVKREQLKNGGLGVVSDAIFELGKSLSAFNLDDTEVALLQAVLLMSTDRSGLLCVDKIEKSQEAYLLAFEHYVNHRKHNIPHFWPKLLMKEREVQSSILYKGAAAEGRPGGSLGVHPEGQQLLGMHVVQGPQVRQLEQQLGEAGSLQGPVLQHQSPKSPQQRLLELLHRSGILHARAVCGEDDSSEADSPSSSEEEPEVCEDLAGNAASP

Read-out in the first assay: not listed separately
Description: CEETOX_H295R_DOC_noMTC: CeeTox H295R High-throughput Steroidogenesis Assay for DOC, maximum tolerated concentration (MTC) filtered results only (AID 2283918; active = hit-call score of the fitted dose curve at least 0.9, where 1 is the maximum; inactive = score below 0.9). The conditions noted are these: actives raise or lower the signal. The procedure: CEETOX_H295R is a cell-based, multiplexed-readout assay that uses H295R, a human adrenal gland cell line, with measurements taken at 48 hours after chemical dosing in a 96-well plate.CEETOX_H295R_DOC_noMTC is one of 12 assay component(s) measured or calculated from the CEETOX_H295R assay (11 hormones and 1 viability assay). It is designed to make measurements of hormone induction, a form of inducible reporter, as detected with absorbance signals by HPLC-MS-MS technology. The concentrations for these components have not been pre-filtered for the maximum tolerated concentration (MTC) based on the MTT assay (_noMTC).Data from the assay component CEETOX_H295R_DOC_noMTC was analyzed into 1 assay endpoint. This assay endpoint, CEETOX_H295R_DOC_noMTC, was analyzed with bidirectional fitting relative to DMSO as the negative control and baseline of activity. […]
Cell culture and media preparation procedures were conducted in accordance with OECD Test No. 456 guidelines, with minor modifications. […] For steroid quantification, media samples were shipped to OpAns, LLC (Durham, NC) on dry ice, and samples were thawed to room temperature prior to liquid-liquid extraction. […] Steroid hormones were separated by HPLC, eluted using a reverse phase C18 gradient with electrospray positive ionization, followed by quantification by tandem mass spectrometry (MS/MS). Data were acquired on a MassHunter Workstation Acquisition version B03.01 (Agilent Technologies, Inc.) and processed using MassHunter Quantitative Analysis for QQQ. Accuracy was determined for each hormone analyte from 3 standards to determine upper and lower limits of quantification (ULOQ and LLOQ, respectively) using a 7-point standard curve. Precision and accuracy of the extraction and quantification methods were calculated as the percent relative standard deviation (%RSD) of the spiked standards and percent spiked standard recovered, respectively. […] Test medium was removed following chemical exposure, and cell viability was evaluated in the same wells by MTT. […]
Turning to `CC=Cc1ccc(OC)c(OC)c1`, the molecule was called inactive.
For `COc1ccc(OC)c(N=Nc2c(O)ccc3ccccc23)c1`, the molecule was classed as inactive.
On to `C=C[Si]1(C)O[Si](C)(C=C)O[Si](C)(C=C)O[Si](C)(C=C)O1` (stereo unspecified), for which the molecule was called inactive.

Read-out in another assay: not listed separately
Description: CEETOX_H295R_PROG_noMTC: CeeTox H295R High-throughput Steroidogenesis Assay for Progesterone (PROG), maximum tolerated concentration (MTC) filtered results only (AID 2283920; active = hit-call score of the fitted dose curve at least 0.9, where 1 is the maximum; inactive = score below 0.9). The conditions noted are these: actives raise or lower the signal. Summed up: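 H295R cells, prestimulated 48 h with 10 uM forskolin, exposed 48 h to chemical in 0.1% DMSO. Medium progesterone quantified by MTBE extraction and HPLC-MS/MS; bidirectional fit versus DMSO, concentrations not MTT-filtered.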
As to `COc1ccc(OC)c(N=Nc2c(O)ccc3ccccc23)c1`, the molecule was called inactive.
`C=C[Si]1(C)O[Si](C)(C=C)O[Si](C)(C=C)O[Si](C)(C=C)O1` (stereo unspecified): the outcome was inactive.
As for `O=C(Nc1ccc2c(O)c(N=Nc3ccc(N=Nc4ccc(S(=O)(=O)O)cc4)cc3)c(S(=O)(=O)O)cc2c1)c1ccccc1`, the molecule was called inactive.

For the next assay, the target named is PGR (gene 5241) (UniProt P06401). As to the kind of experiment: TOX21_PR_BLA_Followup_Antagonist_ratio: Tox21 HEK293 Progesterone Receptor (PR) Antagonism Beta-lactamase Follow-Up Assay, Ratio (AID 2283934).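 Also: PR-UAS-bla HEK293T cells stimulated with 1 nM R5020 agonist for 16 hr.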
Chain of PGR (gene 5241) (P06401 whole entry, looked up): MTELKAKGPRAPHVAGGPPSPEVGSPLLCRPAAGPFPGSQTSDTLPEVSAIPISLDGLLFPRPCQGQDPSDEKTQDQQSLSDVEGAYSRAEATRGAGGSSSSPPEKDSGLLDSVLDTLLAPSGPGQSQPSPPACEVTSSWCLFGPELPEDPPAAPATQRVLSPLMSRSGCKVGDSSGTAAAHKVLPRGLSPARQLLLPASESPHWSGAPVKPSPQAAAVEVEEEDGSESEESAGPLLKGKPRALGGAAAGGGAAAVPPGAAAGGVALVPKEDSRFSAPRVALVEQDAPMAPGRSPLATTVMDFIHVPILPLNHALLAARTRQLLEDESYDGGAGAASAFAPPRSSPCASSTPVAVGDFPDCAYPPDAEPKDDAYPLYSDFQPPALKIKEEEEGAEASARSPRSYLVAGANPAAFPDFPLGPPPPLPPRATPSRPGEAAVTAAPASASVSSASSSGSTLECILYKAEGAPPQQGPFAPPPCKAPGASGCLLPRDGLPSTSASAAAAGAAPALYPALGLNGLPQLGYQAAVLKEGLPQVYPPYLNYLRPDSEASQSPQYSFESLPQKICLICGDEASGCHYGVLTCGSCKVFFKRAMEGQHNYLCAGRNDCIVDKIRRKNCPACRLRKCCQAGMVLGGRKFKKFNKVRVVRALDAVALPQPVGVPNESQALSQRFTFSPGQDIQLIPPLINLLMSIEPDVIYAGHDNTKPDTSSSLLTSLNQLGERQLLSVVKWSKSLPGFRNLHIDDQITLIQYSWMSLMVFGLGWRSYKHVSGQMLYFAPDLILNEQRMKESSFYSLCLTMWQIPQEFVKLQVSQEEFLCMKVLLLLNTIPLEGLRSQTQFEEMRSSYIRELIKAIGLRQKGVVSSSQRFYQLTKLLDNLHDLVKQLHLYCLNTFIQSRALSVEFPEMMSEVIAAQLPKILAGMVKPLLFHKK
Details: not given
Summed up:
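Antagonist mode used 1 nM R5020 (final) as agonist on a beta-lactamase reporter line in HEK293T cells. Activity was taken from the substrate cleavage ratio after 16 hr exposure.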
As a reminder, the AC50 is the concentration at which the activity in the assay is half-maximal. On to `Clc1ccc(C(c2ccccc2Cl)C(Cl)Cl)cc1` (stereo unspecified), for which the concentration at half-maximal activity (AC50) was 11 µM (active).
Take `CCCOC(=O)c1c(Cl)c(Cl)c(Cl)c(Cl)c1C(=O)OCCC`: the AC50 was 9.87 µM (active).
On the same count and under the same terms, the value for `O=c1c(O)c(-c2ccc(O)cc2)oc2cc(O)cc(O)c12` was 43.7 µM (active).
In the case of `C=C1CC[C@H](O)C/C1=C/C=C1\CCC[C@]2(C)[C@@H]([C@H](C)/C=C/[C@H](C)C(C)C)CC[C@@H]12`, the result was inactive.
Turning to `CCOC(=O)C(C#N)=C(c1ccccc1)c1ccccc1`, the AC50 is 15.2 µM (active).
On to `O=C(Nc1ccc2c(c1)Cc1ccccc1-2)C(F)(F)F`, for which the AC50 is 19.6 µM (active).
On to `N#Cc1ccc(CC(=O)c2cccc(C(F)(F)F)c2)cc1`, for which the AC50 is 46.1 µM (active).

Test system in another assay: not listed separately
Description: TOX21_PR_BLA_Followup_Agonist_viability: Viability Assessment in the Tox21 HEK293 Progesterone Receptor (PR) Agonism Beta-lactamase Follow-Up Assay (AID 2283935).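 Also: signal loss means lower viability so actives are cytotoxic.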
Details: not given
In a few lines: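 Multiplexed viability counter-screen: ATP-coupled luciferase signal measured after 30 min at room temperature, following 16 hr compound treatment of PR-UAS-bla HEK293T cells grown in charcoal-stripped serum.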
As to `Clc1ccc(C(c2ccccc2Cl)C(Cl)Cl)cc1` (stereo unspecified), the result was inactive.
With `CCCOC(=O)c1c(Cl)c(Cl)c(Cl)c(Cl)c1C(=O)OCCC`, the molecule was called inactive.
For `O=c1c(O)c(-c2ccc(O)cc2)oc2cc(O)cc(O)c12`, the molecule was called inactive.
On the same count and under the same terms, the value for `CCOC(=O)C(C#N)=C(c1ccccc1)c1ccccc1` was “inactive”; that for `O=C(Nc1ccc2c(c1)Cc1ccccc1-2)C(F)(F)F` was “inactive”; that for `N#Cc1ccc(CC(=O)c2cccc(C(F)(F)F)c2)cc1` was “inactive”.

Test system in the next assay: not listed separately
As to the kind of experiment: TOX21_PR_BLA_Followup_Antagonist_viability: Viability Assessment in the Tox21 HEK293 Progesterone Receptor (PR) Antagonism Beta-lactamase Follow-Up Assay (AID 2283936).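 Also: hits lower the luminescence signal meaning cytotoxicity.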
Details: not given
Summed up:
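PR-UAS-bla HEK293T cells (3,000/well, 2% charcoal-stripped FBS) given compound plus R5020 agonist, 16 h at 37C. CellTiter-Glo added after bla read, 30 min at room temperature; luminescence loss indicates cytotoxicity.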
For `Clc1ccc(C(c2ccccc2Cl)C(Cl)Cl)cc1` (stereo unspecified), the outcome was inactive.
As to `CCCOC(=O)c1c(Cl)c(Cl)c(Cl)c(Cl)c1C(=O)OCCC`, the molecule was called inactive.
As to `C=C1CC[C@H](O)C/C1=C/C=C1\CCC[C@]2(C)[C@@H]([C@H](C)/C=C/[C@H](C)C(C)C)CC[C@@H]12`, the outcome was inactive.
For `CCOC(=O)C(C#N)=C(c1ccccc1)c1ccccc1`, the outcome was inactive.
On the same count and under the same terms, the value for `O=C(Nc1ccc2c(c1)Cc1ccccc1-2)C(F)(F)F` was “inactive”.
For `N#Cc1ccc(CC(=O)c2cccc(C(F)(F)F)c2)cc1`, the result was inactive.

In the next assay the target is PGR (gene 5241) (UniProt P06401). As to the kind of experiment: TOX21_PR_LUC_Followup_Antagonist: Tox21 HEK293 Progesterone Receptor (PR) Antagonism Luciferase Follow-Up Assay (AID 2283938).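 Also: curve fitted upward as signal gain over DMSO baseline despite antagonist label.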
Details: not given
Summed up:
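Luciferase reporter in HEK293-PR-A-luc cells: 16 h compound treatment at 37C, ONE-Glo luminescence detection, DMSO as negative control and baseline.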
For the molecule `Clc1ccc(C(c2ccccc2Cl)C(Cl)Cl)cc1` (stereo unspecified), the AC50 was 13.1 µM (active).
Regarding `CCCOC(=O)c1c(Cl)c(Cl)c(Cl)c(Cl)c1C(=O)OCCC`, the AC50 is 21.2 µM (active).
As for `C=C1CC[C@H](O)C/C1=C/C=C1\CCC[C@]2(C)[C@@H]([C@H](C)/C=C/[C@H](C)C(C)C)CC[C@@H]12`, the molecule was classed as inactive.
Consider `CCOC(=O)C(C#N)=C(c1ccccc1)c1ccccc1`, for which the AC50 was 23 µM (active).
With `O=C(Nc1ccc2c(c1)Cc1ccccc1-2)C(F)(F)F`, the AC50 was 62.9 µM (active).
Take `N#Cc1ccc(CC(=O)c2cccc(C(F)(F)F)c2)cc1`: the AC50 is 32 µM (active).

The target of the next assay is Thyroid hormone receptor alpha (Rattus norvegicus) + Thyroid hormone receptor beta (Rattus norvegicus) (UniProt P18113+P63059). Description: TOX21_TR_LUC_GH3_Agonist_Followup: Tox21 GH3 Thyroid Hormone Receptor Agonism Luciferase Follow-Up Assay (AID 2283939).
Chain of Thyroid hormone receptor alpha (Rattus norvegicus) + Thyroid hormone receptor beta (Rattus norvegicus) (P63059 whole entry, looked up): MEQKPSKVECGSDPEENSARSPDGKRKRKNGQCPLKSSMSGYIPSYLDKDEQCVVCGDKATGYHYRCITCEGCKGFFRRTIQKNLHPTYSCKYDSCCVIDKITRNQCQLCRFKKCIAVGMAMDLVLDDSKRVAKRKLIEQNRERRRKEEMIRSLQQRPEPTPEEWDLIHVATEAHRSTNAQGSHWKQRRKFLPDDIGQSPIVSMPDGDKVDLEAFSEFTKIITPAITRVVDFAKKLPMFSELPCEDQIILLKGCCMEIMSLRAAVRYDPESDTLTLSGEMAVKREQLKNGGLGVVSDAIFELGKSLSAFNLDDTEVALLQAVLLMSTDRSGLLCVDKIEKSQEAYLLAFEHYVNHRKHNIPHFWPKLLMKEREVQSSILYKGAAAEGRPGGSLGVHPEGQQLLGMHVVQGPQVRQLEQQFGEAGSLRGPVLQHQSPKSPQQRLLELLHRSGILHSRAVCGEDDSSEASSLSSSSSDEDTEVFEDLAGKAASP
Chain of Thyroid hormone receptor alpha (Rattus norvegicus) + Thyroid hormone receptor beta (Rattus norvegicus) (P18113 whole entry, looked up): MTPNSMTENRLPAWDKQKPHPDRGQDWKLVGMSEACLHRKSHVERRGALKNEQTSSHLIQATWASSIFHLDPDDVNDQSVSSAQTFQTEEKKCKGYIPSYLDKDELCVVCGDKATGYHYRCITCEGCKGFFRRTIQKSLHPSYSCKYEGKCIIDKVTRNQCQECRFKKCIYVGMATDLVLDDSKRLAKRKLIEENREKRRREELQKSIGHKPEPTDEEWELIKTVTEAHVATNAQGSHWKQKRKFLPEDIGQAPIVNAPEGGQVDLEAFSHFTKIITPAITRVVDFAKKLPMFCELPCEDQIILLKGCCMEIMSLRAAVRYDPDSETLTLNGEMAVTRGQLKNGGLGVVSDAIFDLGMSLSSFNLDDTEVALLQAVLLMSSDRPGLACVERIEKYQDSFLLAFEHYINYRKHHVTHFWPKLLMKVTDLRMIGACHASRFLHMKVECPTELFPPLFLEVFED
Details: not given
Summed up:
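Rat GH3 cells (1,500/well) in serum-free assay medium, treated with 15-point series, 92 uM to 5 nM final, for 24 h at 37C. Luciferase via ONE-Glo luminescence; gain of signal fitted against DMSO, T3 positive control.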
Regarding `OCCCCC(O)CO` (stereo unspecified), the result was inactive.
Same read-out and setting: the value for `Cc1cc(C)nc(NS(=O)(=O)c2ccc(N)cc2)n1` was “inactive”.
Same read-out and setting: the value for `C[C@H](CCC(=O)NCC(=O)O)[C@H]1CC[C@H]2[C@@H]3[C@H](O)C[C@@H]4C[C@H](O)CC[C@]4(C)[C@H]3C[C@H](O)[C@]12C` was “inactive”; that for `O=Cc1ccccc1S(=O)(=O)O` was “inactive”.

Test system in the next assay: not listed separately
As to the kind of experiment: TOX21_PR_LUC_Followup_Antagonist_viability: Viability Assessment in the Tox21 HEK293 Progesterone Receptor (PR) Antagonism Luciferase Follow-Up Assay (AID 2283940).
Details: not given
In a few lines:
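Cellular ATP, measured with luciferase-coupled CellTiter-Glo, served as the viability endpoint after HEK293-PR-A-luc cells were exposed to test compounds for 16 h at 37C.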
For `CCCOC(=O)c1c(Cl)c(Cl)c(Cl)c(Cl)c1C(=O)OCCC`, the call was inactive.
Consider `O=c1c(O)c(-c2ccc(O)cc2)oc2cc(O)cc(O)c12`, for which the molecule was called inactive.
For the molecule `C=C1CC[C@H](O)C/C1=C/C=C1\CCC[C@]2(C)[C@@H]([C@H](C)/C=C/[C@H](C)C(C)C)CC[C@@H]12`, the molecule was classed as inactive.
For the molecule `CCOC(=O)C(C#N)=C(c1ccccc1)c1ccccc1`, the result was inactive.
For the molecule `O=C(Nc1ccc2c(c1)Cc1ccccc1-2)C(F)(F)F`, the molecule was called inactive.
As to `N#Cc1ccc(CC(=O)c2cccc(C(F)(F)F)c2)cc1`, the molecule was called inactive.

Test system in a further assay: not listed separately
As to the kind of experiment: TOX21_PR_LUC_Followup_Agonist_viability: Viability Assessment in the Tox21 HEK293 Progesterone Receptor (PR) Agonism Luciferase Follow-Up Assay (AID 2283941).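 Also: loss of signal means cytotoxicity so actives lower viability.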
Details: not given
In a few lines: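 Luminescent ATP quantitation (CellTiter-Glo) serves as the read-out; a drop flags cytotoxic compounds. Cells are HEK293-PR-A-luc grown in 10% charcoal-stripped FBS, plated 3,000/well, and exposed to compound for 16 h.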
`CCCOC(=O)c1c(Cl)c(Cl)c(Cl)c(Cl)c1C(=O)OCCC`: the molecule was classed as inactive.
For the molecule `O=c1c(O)c(-c2ccc(O)cc2)oc2cc(O)cc(O)c12`, the molecule was classed as inactive.
On the same count and under the same terms, the value for `CCOC(=O)C(C#N)=C(c1ccccc1)c1ccccc1` was “inactive”; that for `O=C(Nc1ccc2c(c1)Cc1ccccc1-2)C(F)(F)F` was “inactive”.
On to `N#Cc1ccc(CC(=O)c2cccc(C(F)(F)F)c2)cc1`, for which the call was inactive.

Another assay addresses THRA (gene 7067) (UniProt P10827). As to the kind of experiment: TOX21_TRA_COA_Agonist_Followup_ratio: Tox21 Thyroid Hormone Receptor alpha Agonism through Coactivator Recruitment Follow-Up Assay, Ratio (AID 2283948; active = hit-call score of the fitted dose curve at least 0.9, where 1 is the maximum; inactive = score below 0.9).
Details: not given
In a few lines: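 Agonist-mode biochemical TR-FRET with TRα LBD and SRC-2 coactivator peptide; activity expressed as percent of T3 response over DMSO baseline.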
`OCCCCC(O)CO` (stereo unspecified): the result was inactive.
On to `CC(=O)Nc1ccc(C(=O)CCl)cc1`, for which the result was inactive.
Turning to `Cc1cc(C)nc(NS(=O)(=O)c2ccc(N)cc2)n1`, the result was inactive.
On to `C[C@H](CCC(=O)NCC(=O)O)[C@H]1CC[C@H]2[C@@H]3[C@H](O)C[C@@H]4C[C@H](O)CC[C@]4(C)[C@H]3C[C@H](O)[C@]12C`, for which the outcome was inactive.
Take `O=Cc1ccccc1S(=O)(=O)O`: the result was inactive.

These data come from PubChem BioAssay (EPA / NIEHS).
